SMILES strings stand for the structures. Active and inactive are the calls of the source. Calls come from the whole dose curve; as a rule, active = well fitted inhibition curve with a large enough effect; inconclusive = small, poorly fitted or top-dose-only effect; inactive = flat fitted curve, though single readings scatter. Peptide text beside a SMILES is read from it.

DNA dC->dU-editing enzyme APOBEC-3G (Homo sapiens), sequence (Q9HC16 whole entry, looked up): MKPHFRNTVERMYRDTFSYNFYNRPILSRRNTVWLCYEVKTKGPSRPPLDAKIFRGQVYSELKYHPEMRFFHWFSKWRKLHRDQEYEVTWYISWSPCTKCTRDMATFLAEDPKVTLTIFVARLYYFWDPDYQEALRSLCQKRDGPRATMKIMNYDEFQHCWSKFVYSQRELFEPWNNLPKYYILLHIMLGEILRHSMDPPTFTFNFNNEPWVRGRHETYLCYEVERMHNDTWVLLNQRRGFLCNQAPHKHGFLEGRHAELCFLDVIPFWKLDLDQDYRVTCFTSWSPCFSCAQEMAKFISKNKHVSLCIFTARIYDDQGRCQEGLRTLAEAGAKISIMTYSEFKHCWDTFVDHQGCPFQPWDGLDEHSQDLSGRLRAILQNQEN

In the assay the target is DNA dC->dU-editing enzyme APOBEC-3G (Homo sapiens) (UniProt Q9HC16). The experiment in a line: qHTS for inhibitors of Vif-A3G interactions: Validation (AID 588379). Note: 0% is about no effect. The note with it: Vif-A3G protein interaction assay; series mostly up to 46.1 µM; activity change, negative = inhibition: at the top concentration. From the text:
The recent discovery and characterization of host restriction factors, which provide a potent defense to invading retroviruses, has provided new targets for antiviral drug development. APOBEC3G (A3G) and APOBEC3F (A3F) are potent cytidine deaminases that block HIV-1 replication; HIV-1 expresses the Vif protein, which counteracts A3G and A3F by binding to them and inducing their proteasomal degradation.
The Vif-A3G and Vif-A3F interactions provide two potential targets for development of small molecules which can interfere with the ability of Vif to degrade A3G or A3F. […] To identify inhibitors that can interfere with Vif mediated degradation of A3G and A3F, we have developed Hela cell lines that stably express A3G or A3F tagged with eYFP at the C-terminal end (A3G-eYFP or A3F-eYFP, respectively) and Vif. In the absence of an inhibitor, Vif induces degradation of A3G-eYFP and A3F-eYFP, and the cells are not fluorescent. In the presence of an inhibitor, it is expected that Vif will be unable to degrade A3G-eYFP and/or A3F-eYFP, resulting in an increase in yellow fluorescence. In this assays Vif A3G was screened against the Molecular Library Small Molecile Repository (MLSMR).
NIH Chemical Genomics Center [NCGC]
NIH Molecular Libraries Probe Centers Network [MLPCN]
Assay Submitter (PI): Vinay Pathak, National Cancer Institute
5 uL of 700 cells/well of A3G-YFP cells are dispensed into black, clear bottom plates. The plates are incubated overnight at 37 deg C. 23 nL of compounds are added by pintool. The plates are incubated overnight at 37 deg C and then read on the TTP Acumen (Ex 488/ Em 500-530).
In general terms: qHTS replaces the single test concentration by a dilution series.
For the compound `CC(=O)N[C@@H](CC(=O)O)C(=O)N[C@@H](CCC(=O)O)C(=O)O` (Ac-Asp-Glu-OH), the “activity change, negative = inhibition” value was 0.386% (inactive).

In the case of `O=c1ccn([C@@H]2O[C@H](CO)[C@@H](O)[C@H]2O)c(=O)[nH]1`, the “activity change, negative = inhibition” value was 0.914% (inactive). For the compound `Cc1c(C)c2c(c(C)c1O)CC[C@@](C)(CCC[C@H](C)CCC[C@H](C)CCCC(C)C)O2`, the “activity change, negative = inhibition” value is -8.84% (inactive). With `CC1=C(/C=C/C(C)=C/C=C/C(C)=C/CO)C(C)(C)CCC1`, the “activity change, negative = inhibition” value is -0.71% (inactive). Same read-out and setting: then `CC(Cc1ccc(O)c(O)c1)C(C)Cc1ccc(O)c(O)c1` (stereo unspecified), with -5.76% (inactive); and `COC(=O)[C@H]1[C@H]2CC3c4[nH]c5ccccc5c4CCN3C[C@@H]2CC[C@@H]1O` (stereo partly specified), with -2.71% (inactive); and `O=C(O)CC/C=C\CC[C@H]1[C@@H](N2CCCCC2)[C@@H](O)C[C@@H]1OCc1ccc(-c2ccccc2)cc1`, with -2.53% (inactive). `COC(=O)C1=C(C)NC(C)=C(C(=O)OCCCN2CCC(c3ccccc3)(c3ccccc3)CC2)[C@H]1c1cccc([N+](=O)[O-])c1`: the call was inactive. Consider `OCc1ccccc1O[C@@H]1O[C@H](CO)[C@@H](O)[C@H](O)[C@H]1O`, for which the “activity change, negative = inhibition” value is 0.547% (inactive). Still for that read-out and setting: the result for `Cc1cn([C@H]2C[C@H](O)[C@@H](CO)O2)c(=O)[nH]c1=O` reads -1.43% (inactive); that for `CCCC(=O)Nc1ncnc2c1ncn2[C@@H]1O[C@@H]2COP(=O)(O)O[C@H]2[C@H]1OC(=O)CCC`, -2.89% (inactive).

Source of the values: PubChem BioAssay (NCATS).
